Bioassay records: PubChem, National Center for Advancing Translational Sciences (NCATS)
In the library only some 2.4% were active in any assay of this set; here they are far more common.
Pol beta inh = qHTS Assay for Inhibitors of DNA Polymerase Beta. P06746. Pol beta primer extension/strand displacement, fluorescence kinetic. Potency, µM (top dose mostly 114 µM), inactives show top-dose activity change, negative = inhibition, most hits filed as inhibitors. 1.3% of 340,000 active. AID 485314, 2010; further: on the % scale 0 is the no-effect control and ±100 the full control effect
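Preincubation: enzyme (10 nM) with compound, 15 min, RT. Reaction: substrate added to 50 nM final. Reads: 0 and 10 min. Analysis: normalized, Hill fit.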
Pol eta inh-1 = qHTS for Inhibitors of Polymerase Eta; DNA polymerase eta (Homo sapiens), Q9Y253; 1.2% of 390,000 active; recombinant Pol eta, fluorescent DNA replication assay; AID 588591, 2011; Potency, µM (titrated, usually from 114 µM), for inactives: at the highest dose activity change, negative = inhibition, actives largely listed as inhibitors; further: on the % scale 0 is the no-effect control and ±100 the full control effect
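Fluorescent replication assay: 50 nM final substrate added after a 15 min room-temperature compound preincubation with 10 nM enzyme. Signal taken at 0 min and again at 10 min.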
POLI inh = qHTS for Inhibitors of Polymerase Iota. 1% of 390,000 active. Pol iota fluorescent replication assay, 10 min. DNA polymerase iota (Homo sapiens), Q9UNA4. Potency, µM (series often up to 115 µM), inactives show at the highest dose activity, negative = inhibition, actives largely listed as inhibitors
Target sequence (Q9UNA4 whole entry, looked up): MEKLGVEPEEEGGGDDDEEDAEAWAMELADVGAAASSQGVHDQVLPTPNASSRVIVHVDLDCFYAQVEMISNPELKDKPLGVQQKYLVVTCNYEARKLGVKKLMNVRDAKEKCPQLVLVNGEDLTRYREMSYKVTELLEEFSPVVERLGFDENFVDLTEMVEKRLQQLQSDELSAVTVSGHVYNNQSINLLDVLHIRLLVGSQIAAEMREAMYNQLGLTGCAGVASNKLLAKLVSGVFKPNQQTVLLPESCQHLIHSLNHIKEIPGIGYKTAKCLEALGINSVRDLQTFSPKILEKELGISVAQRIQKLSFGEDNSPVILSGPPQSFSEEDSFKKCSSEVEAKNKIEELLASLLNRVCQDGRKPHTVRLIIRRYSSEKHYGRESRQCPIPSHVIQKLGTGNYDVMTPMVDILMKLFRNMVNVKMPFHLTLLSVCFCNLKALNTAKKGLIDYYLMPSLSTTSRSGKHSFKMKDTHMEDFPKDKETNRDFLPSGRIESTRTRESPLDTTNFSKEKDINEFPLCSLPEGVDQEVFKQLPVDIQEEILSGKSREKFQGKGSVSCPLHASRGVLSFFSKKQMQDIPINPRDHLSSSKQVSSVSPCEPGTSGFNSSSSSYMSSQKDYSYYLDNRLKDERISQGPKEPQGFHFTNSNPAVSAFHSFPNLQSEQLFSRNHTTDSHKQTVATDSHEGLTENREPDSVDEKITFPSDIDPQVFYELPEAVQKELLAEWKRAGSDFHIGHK
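Pol iota at 10 nM preincubated 15 min with compounds at room temperature; reaction started with fluorescent substrate, 50 nM final. Fluorescence read kinetically at 0 and 10 min; buffer-only wells as negative control.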
FEN1 inhibitor = qHTS Assay for the Inhibitors of Human Flap endonuclease 1 (FEN1); P39748; AID 588795, 2011; 0.35% of 390,000 active; Potency, µM (top dose mostly 114 µM), inactives show at the highest dose activity change, negative = inhibition, hits mostly inhibitors; Recombinant FEN1 flap cleavage, fluorescence, 15 min; further: on the % scale 0 is the no-effect control and ±100 the full control effect; nearly all actives have a fitted effect of over 65% in size
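FEN1 at 10 nM, compound pretreatment for 15 min (room temperature), 50 nM final substrate to initiate; endpoint reads at 0 and 15 min; DMSO-only plates used as vehicle background.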
WRN inhibitor = qHTS for Inhibitors of WRN Helicase | WRN helicase unwinding, fluorescent forked duplex, kinetic | Potency, µM (doses to about 114 µM), inactives show at the highest dose activity change, negative = inhibition, usual class: inhibitors | 0.46% of 360,000 active | AID 651768, 2012; further: on the % scale 0 is the no-effect control and ±100 the full control effect; nearly all actives have a fitted effect of over 55% in size
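Screening of the MLSMR collection measured strand separation of a quenched forked DNA duplex (100 nM) by 20 nM WRN with 2 mM ATP, all final. Compounds were preincubated with enzyme 15 min at room temperature.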
Pol kappa inh-1 = qHTS for Inhibitors of Polymerase Kappa | Potency, µM (top dose mostly 107 µM), for inactives: at the highest dose activity, negative = inhibition, most hits filed as inhibitors | purified Pol kappa, fluorescent DNA synthesis assay, 10 min | 0.53% of 400,000 active | AID 588579, 2011; further: on the % scale 0 is the no-effect control and ±100 the full control effect
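Here, compound and 10 nM enzyme are combined for 15 min at room temperature; adding 50 nM substrate (final) starts DNA synthesis, tracked by fluorescence at 0 and 10 min against buffer-only wells.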
PGK validate = qHTS for inhibitors of Phosphogylcerate Kinase: Hit Validation Screen. shares compounds with Pol kappa inh-1. TbPGK coupled GAPDH assay, Kinase-Glo luminescence. Potency, µM (highest dose often 57.5 µM), for inactives: at the highest dose activity change, negative = inhibition, usual class: inhibitors. 79% of 500 active. AID 686980, 2013; further: on the % scale 0 is the no-effect control and ±100 the full control effect; nearly all actives have a fitted effect of over 65% in size
Pol iota confirm = qHTS for Inhibitors of Polymerase Iota: Confirmatory Assay for Cherry-picked Compounds. shares compounds with Pol kappa inh-1. Pol iota primer extension, TAMRA/BHQ fluorescence. Potency, µM, hits mostly inhibitors. 77% of 1,500 active
Pol kappa inh-2 = qHTS for Inhibitors of Polymerase Kappa: Confirmatory Assay for Cherry-picked Compounds; shares compounds with Pol eta inh-1; purified Pol-kappa, fluorescent strand-displacement substrate; Potency, µM, hits mostly inhibitors; 76% of 920 active; AID 720501, 2013
Pol eta inh-2 = qHTS for Inhibitors of Polymerase Eta: Confirmatory Assay for Cherry-picked Compounds; Potency, µM, usual class: inhibitors; shares compounds with Pol eta inh-1; 64% of 2,600 active; Pol eta primer extension, TAMRA/BHQ fluorescence, 10 min; AID 720502, 2013
* hit, by the source's call; u = inconclusive; x = no result given; [ ] = dose if it differs, or a comment. The call rests on the fitted dose curve; in most records, active means well fitted curve in the direction sought with a large enough effect; inconclusive means small, poorly fitted or top-dose-only effect, or another doubt; inactive means no such curve, though single readings can be large; an effect the other way counts as inactive or inconclusive. Potency means the concentration at half of the fitted maximal effect.

SMILES | Pol beta inh | Pol eta inh-1 | POLI inh | FEN1 inhibitor | WRN inhibitor | Pol kappa inh-1 | Pol iota confirm | Pol eta inh-2 | others
[O-][n+]1c2ccccc2[n+]([O-])c2cc(O)ccc21 | 22µM* | 18µM* | u | u | u | u | u | u | PGK validate=33µM*;Pol kappa inh-2=u
COc1ccc(C=C2NC(=S)NC2=O)cc1 | x | -1% | 16% | -5% | 1% | -5% | x | x
COc1cc(/C=N/n2c(-c3n[nH]c4c3CCC4)n[nH]c2=S)cc(OC)c1O | 8% | -9% | 42% | 5% | -12% | 5% | x | x
C#CCOCCOCCOCCNc1nc(N2CCN(C(=O)Cn3cc(CCO)nn3)CC2)nc(N2CCN(C(=O)Cn3cc(CCCCN)nn3)CC2)n1 | x | -13% | 8% | -4% | -3% | -11% | x | x
O=NCc1ccc([N+](=O)[O-])o1 | x | x | x | x | x | -2%[60.1 µM] | x | x
S=c1[nH]nc(-c2ccncc2)n1/N=C/C=C/c1ccco1 | 20µM* | 28µM* | u | u | u | -89% | 42* | 27* | Pol kappa inh-2=30*
COC(=O)/C(=C/Nc1ccccc1)[N+](=O)[O-] | 0% | -2% | 7% | -1% | -8% | -4% | x | x
O=C(O)C1=C(C(=O)O)C2C=CC1C2 | x | 20µM* | u | -2% | -2%[11.6 µM] | u | x | u | PGK validate=10µM*;Pol kappa inh-2=24*
Cc1cc(C=O)c(C)n1-c1cc(C(=O)O)cc(C(=O)O)c1 | 7.9µM* | 4µM* | 25µM* | u | -26% | 50µM* | 17* | 5.4* | PGK validate=u
O=C(O)CCCN1C(=O)/C(=C\c2ccc(-c3nc4ccccc4s3)o2)SC1=S | 16µM* | 16µM* | u | 35µM* | -35%[11.6 µM] | u | x | 34* | PGK validate=u
CC(C)(C)c1ccc(/C=C/C(=O)Nc2ccncc2)cc1 | u | -24% | 8% | -15% | -5% | 1% | x | x
CN(C)c1ccc(/C=C/c2ccnc3ccc([N+](=O)[O-])cc23)cc1 | x | x | u | 13% | x | 7% | x | x
Cc1nnc(N2CCCC(C(=O)NCc3ccccc3)C2)c2nn(-c3ccccc3)c(C)c12 (stereo not drawn) | 29% | -11% | 22% | -4% | x | -1% | x | x
COc1ccc(N2CCN(CCCNC(=O)c3c(C)nn(-c4ccc(F)cc4)c3-n3cccc3)CC2)cc1 | 31% | -15% | 8% | -7% | x | -5% | x | x
O=C(Cn1c(=O)n(-c2ccc(Cl)cc2)c(=O)c2c3c(sc21)CCCCC3)Nc1cccc(Cl)c1 | 0% | -15% | 2% | -5% | x | 0% | x | x
Cn1ccsc1=NC(=O)c1ccc([N+](=O)[O-])o1 | 8% | 40µM* | 25µM* | -18% | u | u | 34* | 43*
Cc1cc(=O)n(CC(=O)NC(C)c2ccccc2)c2c1c(C)nn2C (stereo not drawn) | 32µM* | 40µM* | -23% | 0% | x | u | 67* | 85*
COc1ccc(NC(=O)Cn2c(=O)n(Cc3ccccc3)c(=O)c3oc4ccccc4c32)cc1Cl | 20% | -12% | -28% | -2% | x | 4% | x | x
CC(C)CCNC(=O)c1ccc2nc[nH]c2c1 | 8% | -12% | -9% | 0% | 16% | 8% | x | x
Nc1c(/C=C2/C=CC(=O)C(O)=C2)c(=O)nc2sc(CC(=O)N3CCOCC3)nn12 | x | 3.5µM* | 8.9µM* | 25µM* | u | u | 17* | 6* | PGK validate=9.2µM*
CC1=NN(c2ccccc2)C(=O)/C1=C\C=C1/N(C)c2ccccc2C1(C)C | 16% | -11% | -19% | u | 10% | -9% | x | x
CC1CCCCC1NC(=O)COC(=O)c1c2c(nc3ccccc13)/C(=C\c1ccco1)CC2 (stereo not drawn) | x | 10µM* | 3.2µM* | 50µM* | u | 22µM* | 60* | 34* | Pol kappa inh-2=21*
O=C(/C=C/c1ccc(Br)cc1)NC(=S)Nc1ccc(S(=O)(=O)Nc2nccs2)cc1 | u | u | 16% | -3% | -27%[11.6 µM] | -5% | 15* | 17*
CCOC(=O)C1CCN(C(c2ccc(SC)cc2)c2c(O)cc(C)n(Cc3ccco3)c2=O)CC1 (stereo not drawn) | -15% | -24% | u | 6% | x | -4%[60.1 µM] | x | x
CCn1cc(C(=O)N2CCN(c3cccc(C)c3C)CC2)c2cc(OC)c(OC)cc2c1=O | 16% | 0% | -101% | -3% | x | u | x | x
O=[N+]([O-])c1ccc2c(c1)C=C/C2=C\c1ccc(C=S)cc1 | x | x | 0% | -21% | x | -10% | x | x
Cc1ccc(CCNC(=O)c2cc3c(s2)-c2ccccc2OC3)cc1 | 14µM* | u | 79µM* | u | x | u | 47* | u
C/C(N)=C(/C#N)C(=O)CSc1nnc(NC(C)C)s1 | -28% | 28µM* | u | 35µM* | u | u | 67* | 67*
NS(=O)(=O)c1ccc(N=Nc2ccc(=O)[nH]c2O)cc1 | 6.3µM* | 10µM* | u | 79µM* | 50µM* | u | 38* | u | PGK validate=5.2µM*;Pol kappa inh-2=15*
Cc1ccc(CNC(=O)c2nnn(CC(=O)Nc3cc(C)cc(C)c3)c2N)cc1 | u | u | 40µM* | -20% | -14%[11.6 µM] | u | 34* | x
